Screening results from PubChem BioAssay.
Rab9 promoter act = qHTS Assay for Rab9 Promoter Activators | Huh7 Rab9 promoter-luciferase reporter, luminescence, 24 h | Potency, µM (titrated, usually from 9.22 µM), without a hit: at the top dose activation, negative = inhibition, actives largely listed as activators | actives 2.8% (n = 320,000); further: % of control where 0% means no effect; nearly all actives have a fitted effect of over 60% in size
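Cells were plated at 1500 per well in reduced-serum medium with 10% FBS and left 2 h. Compound in DMSO was then added for 24 h at 37 °C. Reporter signal was read by luminescence after 10 min with luciferase detection reagent.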
SMN2 splice up = qHTS Assay for Enhancers of SMN2 Splice Variant Expression. actives 2.8% (n = 210,000). HEK293 SMN2-luciferase splicing reporter, luminescence, 30-36 h. AID 1458, 2008. Potency, µM (highest dose often 46.1 µM), inactives show top-dose activity change, positive = activation, actives largely listed as activators; further: % of control where 0% means no effect; nearly all actives have a fitted effect of over 55% in size
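qHTS luciferase splicing reporter: luminescence rises when SMN2 exon 7 is included in transfected HEK293 cells. Compound exposure lasted 30-36 h at 37C, with 4.5 mM final sodium butyrate as control, followed by a ONE-Glo read.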
KinaseGlo FLuc = Counterscreen for Luciferase (Kinase-Glo TM) Inhibition. Potency, µM (titrated, usually from 38.3 µM), inactives show top-dose activity change, negative = inhibition, most hits filed as inhibitors. AID 1379, 2008. actives 0.28% (n = 200,000). Luciferin 4-monooxygenase (Photuris pensylvanica), Q27757. Kinase-Glo luciferase, ATP luminescence, 8 min; further: on the % scale 0 is the no-effect control and ±100 the full control effect; nearly all actives have a fitted effect of over 60% in size
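Compounds were added to a substrate mix at pH 7.2 (50 mM imidazole, 10 uM ATP, within the enzyme's linear range), followed by Kinase-Glo detection reagent; luminescence was measured after 8 minutes at ambient temperature.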
FLuc counter = qHTS profiling assay for firefly luciferase inhibitor/activator using purifed enzyme and Km concentrations of substrates (counterscreen for miR-21 project); Luciferin 4-monooxygenase (Photinus pyralis), P08659; purified FLuc, Km substrates, luminescence inhibition; Potency, µM (highest dose often 57.5 µM), for inactives: at the top dose activity change, negative = inhibition, usual class: inhibitors; actives 6.9% (n = 360,000); AID 588342, 2011;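 further: plate controls were vehicle for no effect and reference inhibitor for full effect; nearly all actives have a fitted effect of over 55% in size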
Target sequence (P08659 whole entry, looked up): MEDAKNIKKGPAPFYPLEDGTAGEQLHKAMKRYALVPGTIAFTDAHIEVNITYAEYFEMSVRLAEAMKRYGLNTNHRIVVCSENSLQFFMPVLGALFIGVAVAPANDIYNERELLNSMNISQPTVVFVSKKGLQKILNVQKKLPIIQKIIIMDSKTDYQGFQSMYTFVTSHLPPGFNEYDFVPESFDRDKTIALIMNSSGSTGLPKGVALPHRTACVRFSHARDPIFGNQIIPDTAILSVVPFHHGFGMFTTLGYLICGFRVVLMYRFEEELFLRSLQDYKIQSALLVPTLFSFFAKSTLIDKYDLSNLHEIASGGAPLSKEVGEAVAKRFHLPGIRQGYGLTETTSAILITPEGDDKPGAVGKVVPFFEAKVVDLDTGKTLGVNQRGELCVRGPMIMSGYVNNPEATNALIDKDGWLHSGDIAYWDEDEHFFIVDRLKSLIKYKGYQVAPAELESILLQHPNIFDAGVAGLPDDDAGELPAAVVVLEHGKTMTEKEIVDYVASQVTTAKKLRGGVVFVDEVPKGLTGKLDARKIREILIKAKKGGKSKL
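Purified P. pyralis luciferase (10nM final) with 10uM D-luciferin and 10uM ATP (Km levels) in 50mM Tris acetate pH 7.5, 10mM Mg acetate, 0.01% Tween-20, 0.05% BSA; qHTS 6-point titration, ~60 µM downward; luminescence read.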
NPC1 prom act = qHTS Assay for NPC1 Promoter Activators | Huh7 NPC1 promoter luciferase reporter, 24 h | Potency, µM (doses to about 9.22 µM), for inactives: at the highest dose activation, most hits filed as activators | actives 2.4% (n = 320,000); further: % of control where 0% means no effect; nearly all actives have a fitted effect of over 60% in size
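In 1536-well qHTS, Huh7 cells harboring an NPC1 promoter–luciferase construct received compound for 24 h; activation was quantified by luminescence following luciferase reagent addition.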
* hit, by the source's call; ? = inconclusive; . = not tested or not shown; [ ] = another dose, or the depositor's remark. The list is not random: actives were taken first. Their share in the collection is about 7.3%. The call rests on the fitted dose curve; in most records, active means well fitted curve in the direction sought with a large enough effect; inconclusive means small, poorly fitted or top-dose-only effect, or another doubt; inactive means no such curve, though single readings can be large; an effect the other way counts as inactive or inconclusive. Potency means the concentration at half of the fitted maximal effect.

SMILES	Rab9 promoter act	SMN2 splice up	KinaseGlo FLuc	FLuc counter	NPC1 prom act
O=c1cc(CF)[nH]c(=S)[nH]1	.	-12%[9.22 µM]	-5%[7.66 µM]	.	.
COc1ccc(S(=O)(=O)NCC(c2ccco2)N2CCN(c3ccc(F)cc3)CC2)cc1C (configuration not stated)	.	.	.	2%	.
CCC(C(=O)Nc1ccccc1OC)n1nc(C)c2sc3ccccc3c2c1=O (configuration not stated)	.	.	.	5%	.
O=C(NCCCN1CCN(c2cccc(Cl)c2)CC1)c1sc2ncccc2c1-n1cccc1	.	.	.	3%	.
Cc1nn(-c2ccc(F)cc2)c(-n2cccc2)c1C(=O)N1CCN(c2ccc(F)cc2)CC1	.	.	.	0%	.
Cc1cc(N/N=C/c2ccccc2O)nc(-c2ccccc2O)n1	-3%	-17%	-2%	8.5µM*	-1%
CCOc1ccc(-n2c(SCC(=O)Nc3ccc(F)cc3)nc3c([nH]c4ccccc43)c2=O)cc1	.	.	.	4%	.
COc1ccc(C2CC(c3ccc(Cl)cc3)=NN2C(C)=O)cc1 (configuration not stated)	?	.	.	24µM*	?
Cc1ccc(C(=O)Nc2c(-c3ccccc3)nc3ccccn23)cc1	.	-17%	.	-1%	.
COc1ccc(-c2ccc3c(N)c(C(=O)c4ccc(OC)c(OC)c4)sc3n2)cc1	15%	19%	1%	-9%	10%
COc1cc(/C=N/NC(=S)NCCc2ccccc2)cc(OC)c1OC	-3%	.	.	27µM*	-1%
COc1ccccc1C(=O)N(CCC1CCCN1C)c1nc2ccccc2s1 (configuration not stated)	-4%	-14%	-8%	4.8µM*	-3%
CCN(Cc1ccccc1)c1ccc(/C=C(\C#N)c2ccccn2)cc1	1.4µM*	.	.	7.6µM*	3.5µM*
CC(=C/c1ccc(C(C)C)cc1)/C=N/NC(=O)c1ccncc1	28%	2%[1.84 µM]	-2%	2.7µM*	25%
CCCc1ccc(-c2cc(NC(=O)CSc3n[nH]c(N)n3)n(-c3ccccc3)n2)cc1	15%	2%	0%	4.3µM*	17%
CCCC(C)NC(=O)c1ccc2[nH]c3c(c2c1)CC(C)CC3 (configuration not stated)	28%	.	.	?	7%
c1nc(Nc2ccc(N3CCOCC3)cc2)c2ccsc2n1	?	.	.	17µM*	3.2µM*
Cc1ccc(CSc2nnc([C@@H](N)C(C)C)o2)cc1	.	-7%	.	0%	.
COc1cccc(-c2nn(C)c3sc(C(=O)NCCc4cccc(C)c4)cc23)c1	.	-11%	.	-15%	.
CSc1ccc(/C=C/C(=O)NC(=O)c2ccccc2O)cc1	2.5µM*	25µM*	-7%	0.6µM*	?
CCC(C)c1ccc(NC(=O)N2CCOCC2)cc1 (configuration not stated)	2.5µM*	.	.	15µM*	2.5µM*
Cc1ccc(C(=O)/C=C/c2cn(CN3CCN(C)CC3)c3ccccc23)cc1	?	14%	-4%	4.8µM*	?
CC(=O)Nc1cccc(Oc2ccc(-c3noc(C)n3)cc2)c1	1.6µM*	10µM*	3%	12µM*	3.2µM*
COc1ccc(OC)c2c1sc(=NC(=O)c1ccco1)n2C	4%	28%	-2%	-2%	17%
COc1ccc(C=Nc2cccnc2N)cc1	12%	.	.	11µM*	8%
SMILES	Rab9 promoter act	SMN2 splice up	KinaseGlo FLuc	FLuc counter	NPC1 prom act
COc1ccccc1Nc1cc(C(=O)NC2CCC(C)CC2)c2ccccc2n1 (configuration not stated)	.	?	.	0%	.
S=c1[nH]nc(-c2cc(-c3ccccn3)nc3ccccc23)o1	0%	.	.	4%	-2%
Cc1ccc(C(=O)O/N=C(\N)c2ccccn2)c(C)c1	?	.	.	0.021µM*	0.032µM*
CC(C)(C)N1C(=O)c2ccc(C(=O)Nc3ccc(O)cc3)cc2C1=O	?	.	.	13µM*	?
Cc1ccc(-c2cc(-c3cccc(F)c3)n[nH]2)c(O)c1	4µM*	14µM*	1%	?	?
O=C(NC12CC3CC(CC(C3)C1)C2)c1ccc(COc2ccc(Cl)cc2[N+](=O)[O-])o1	-3%	-28%	0%	-6%	-2%
Cc1nn(-c2ccccc2)c2c1C(c1cccs1)C(C#N)=C(N)O2 (configuration not stated)	-1%	-3%	-2%	15µM*	2%
C=C(C)CNC(=O)CCc1nnc(Cc2cccc(C(F)(F)F)c2)o1	?	11µM*	-2%	21µM*	20%
Cc1ccc(-n2nc3c(N4CCC(C(=O)NC5CCC(C)CC5)CC4)nnc(C)c3c2C)cc1 (configuration not stated)	.	.	.	-5%	.
CCCS(=O)(=O)c1ncc(Cl)c(C(=O)N(Cc2ccccc2)Cc2ccco2)n1	.	-64%	.	-17%	.
COc1ccc(-c2cnc(C)o2)cc1S(=O)(=O)Nc1c(C)cc(C)cc1C	.	.	.	-8%	.
Cn1cc(SCC(=O)Nc2nccs2)c2ccccc21	?	11µM*	-2%	12µM*	?
CCCCN(CC)CCNC(=O)CN1C(=O)COc2ccc(S(=O)(=O)N3CCOCC3)cc21	.	11%	.	0%	.
Cc1ccc(C)c(OCC(=O)O/N=C(\N)c2ccccn2)c1	?	?	-6%	17µM*	3.2µM*
Cc1oc(-c2ccccc2)cc1C(=O)Nc1ccccc1	-1%	29%	-3%	-16%	10%
Cc1nn(C)c(C)c1/C=C/C(=O)c1ccccc1	3.5µM*	-36%	-5%	19µM*	?
Cc1ccc(NC(=O)c2cnccn2)cc1	3.2µM*	6.3µM*	-19%	?	2.5µM*
COc1cc(/C=N/NC(=O)c2ccc3c(c2)OCCO3)c(Br)c(Br)c1O	-1%	.	.	9.5µM*	1%
C=Cc1ccc(CN2C(=O)N(c3cccc(Cl)c3)S(=O)(=O)c3ccccc32)cc1	.	.	.	0%	.
CC(=O)c1cnc2c(-c3ccc(Cl)cc3)cnn2c1C	?	13µM*	-2%	?	22%
CSc1nc(-c2ccccc2F)c(C#N)c(=O)n1C	3%	-1%	9%	0%	-3%
Cc1ccc2oc(=O)c3cnn(CC(=O)N4CCN(c5ccccc5F)CC4)c3c2c1	.	5%	.	3%	.
Cc1cc(C)cc(NC(=O)Cn2c(SCc3cc(C)ccc3C)nc3ccncc32)c1	11%	-4%	2%	-1%	10%
Cc1ccccc1COc1ccc(-c2nnn(CC(=O)O)n2)cc1	-1%	.	.	17µM*	-10%
CCn1ccc(C(=O)N2CCOCC2)n1	1%	4%	0%	1%	-3%
CCSc1ccccc1C(=O)Nc1ccc(-c2nc3ccccc3s2)c(O)c1	.	.	.	-2%	.
CCOc1nc(NCc2ccco2)nc(Nc2ccccc2F)n1	30%	7.1µM*	-7%	-17%	29%
